# Laboratory results published in the supplement of paper PMC10849652.
# The full data set covers some 7,900 targets. This sample favours those with a hit. About 0.6% of all pairs of compound and target were hits. Values without a mark were called inactive.
# What was measured:
# Assay in all cases: log2 fold change, soluble protein after heating vs DMSO (PISA); higher = thermal stabilisation; K562 cells, 10 uM, 30 min; active = over 0.2 and 3.5 SD of the protein, either way, in both replicates (recomputed)
# [1] = compound: CC1=C(C=C(C=C1)NC(=O)C2=CC(=CC=C2)C(C)(C)C#N)NC3=CC4=C(C=C3)N=CN(C4=O)C
# Summary of the method: (§1)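 K562 cells at 2×10^6 cells/mL were treated for 30 min with 10 μM compound, and aliquots were heated for 3 min over 48°C-58°C before pooling. Extraction used PBS with 0.5% NP-40 at 4°C, and soluble protein was the supernatant after 21,000xg for 90 min, measured by TMTpro 16plex LC-MS/MS with channel sums equalised. Thermal stability values, relative to control samples and from duplicates, are log2 fold changes.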
# [2] = compound: CC1=C(C=C(C=C1)NC(=O)C2=CC(=CC=C2)N(C)C)NC(=O)C3=CC=C(C=C3)O
# Summary of the method: as §1
# [3] = compound: CC1=CC=C(C=C1)SC2=C3C=C(SC3=CN=C2)C(=O)N
# Summary of the method: as §1
# [4] = compound: CC1=NC(=CC=C1)C2=C(N=C(N2)C(C)(C)C)C3=CC4=NC=CN=C4C=C3
# Summary of the method: as §1
# Nexturastat A = compound: CCCCN(Cc1ccc(C(=O)NO)cc1)C(=O)Nc1ccccc1 [Nexturastat A]
# Summary of the method: as §1
# vemurafenib = compound: CCCS(=O)(=O)Nc1ccc(F)c(C(=O)c2c[nH]c3ncc(-c4ccc(Cl)cc4)cc23)c1F [vemurafenib]
# Summary of the method: as §1
# [5] = compound: CCCS(=O)(=O)Nc1ccc(F)c(C(=O)c2c[nH]c3ncc(Cl)cc23)c1F
# Summary of the method: as §1
# [6] = compound: CCCc1cc(C)[nH]c(=O)c1CNC(=O)c1cc(-c2ccnc(N3CCN(C)CC3)c2)cc2c1cnn2C(C)C
# Summary of the method: as §1
# givinostat = compound: CCN(CC)Cc1ccc2cc(COC(=O)Nc3ccc(C(=O)NO)cc3)ccc2c1 [givinostat]
# Summary of the method: as §1
# barasertib = compound: CCN(CCCOc1ccc2c(Nc3cc(CC(=O)Nc4cccc(F)c4)[nH]n3)ncnc2c1)CCOP(=O)(O)O [barasertib]
# Summary of the method: as §1
# [7] = compound: CC[C@@H]1C(=O)N(C)c2cnc(Nc3ccc(C(=O)NC4CCN(C)CC4)cc3OC)nc2N1C1CCCC1
# Summary of the method: as §1
# volasertib = compound: CC[C@@H]1C(=O)N(C)c2cnc(Nc3ccc(C(=O)N[C@H]4CC[C@H](N5CCN(CC6CC6)CC5)CC4)cc3OC)nc2N1C(C)C [volasertib]
# Summary of the method: as §1
# [8] = compound: CC[C@H](C)N1C=C(C2=C(C=C(C=C21)C3=CN=C(C=C3)N4CCNCC4)C(=O)NCC5=C(C=C(NC5=O)C)C)C
# Summary of the method: as §1
# epoxomicin = compound: CC[C@H](C)[C@@H](C(=O)N[C@@H]([C@@H](C)O)C(=O)N[C@@H](CC(C)C)C(=O)[C@]1(CO1)C)NC(=O)[C@H]([C@@H](C)CC)N(C)C(=O)C [epoxomicin]
# Summary of the method: as §1
# [9] = compound: CCn1c(C(=O)N(C2CC2)C2CC2)cc2c3c(ncn3C)c(Nc3cc(C)n(C)n3)nc21
# Summary of the method: as §1
# [10] = compound: CCn1cc(-c2ccnc3[nH]c(-c4cccc(CN(C)C)c4)cc23)c(-c2ccc(NC(=O)N(C)C)cc2)n1
# Summary of the method: as §1
# [11] = compound: CN(C)CC(=O)Nc1ccc2[nH]c(=O)c3ccccc3c2c1
# Summary of the method: as §1
# rosiglitazone = compound: CN(CCOC1=CC=C(C=C1)C[C@H]2C(=O)NC(=O)S2)C3=CC=CC=N3 (racemic) [rosiglitazone]
# Summary of the method: as §1
# [12] = compound: CN1C2=C(C3=C1C(=O)N(N=C3)CC4=CC(=CC=C4)N)SC(=C2)S(=O)C
# Summary of the method: as §1
# [13] = compound: CN1CCC(CNc2ccc3ncc(-c4cccc(OC(F)(F)F)c4)n3n2)CC1
# Summary of the method: as §1
# UniProt Q7Z7E8, sequence (Q7Z7E8 whole entry, looked up): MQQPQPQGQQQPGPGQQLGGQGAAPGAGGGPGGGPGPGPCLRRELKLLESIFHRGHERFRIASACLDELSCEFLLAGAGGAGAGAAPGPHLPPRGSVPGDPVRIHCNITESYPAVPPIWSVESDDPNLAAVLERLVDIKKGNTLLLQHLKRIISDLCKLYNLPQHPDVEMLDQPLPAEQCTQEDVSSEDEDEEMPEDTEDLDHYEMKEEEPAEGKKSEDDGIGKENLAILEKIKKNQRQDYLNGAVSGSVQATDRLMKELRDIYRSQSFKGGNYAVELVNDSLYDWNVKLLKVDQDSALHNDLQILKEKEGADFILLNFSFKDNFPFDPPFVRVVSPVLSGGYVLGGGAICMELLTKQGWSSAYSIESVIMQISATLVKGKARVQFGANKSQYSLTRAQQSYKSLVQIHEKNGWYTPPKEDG
# UniProt Q93008, sequence (Q93008 whole entry, looked up): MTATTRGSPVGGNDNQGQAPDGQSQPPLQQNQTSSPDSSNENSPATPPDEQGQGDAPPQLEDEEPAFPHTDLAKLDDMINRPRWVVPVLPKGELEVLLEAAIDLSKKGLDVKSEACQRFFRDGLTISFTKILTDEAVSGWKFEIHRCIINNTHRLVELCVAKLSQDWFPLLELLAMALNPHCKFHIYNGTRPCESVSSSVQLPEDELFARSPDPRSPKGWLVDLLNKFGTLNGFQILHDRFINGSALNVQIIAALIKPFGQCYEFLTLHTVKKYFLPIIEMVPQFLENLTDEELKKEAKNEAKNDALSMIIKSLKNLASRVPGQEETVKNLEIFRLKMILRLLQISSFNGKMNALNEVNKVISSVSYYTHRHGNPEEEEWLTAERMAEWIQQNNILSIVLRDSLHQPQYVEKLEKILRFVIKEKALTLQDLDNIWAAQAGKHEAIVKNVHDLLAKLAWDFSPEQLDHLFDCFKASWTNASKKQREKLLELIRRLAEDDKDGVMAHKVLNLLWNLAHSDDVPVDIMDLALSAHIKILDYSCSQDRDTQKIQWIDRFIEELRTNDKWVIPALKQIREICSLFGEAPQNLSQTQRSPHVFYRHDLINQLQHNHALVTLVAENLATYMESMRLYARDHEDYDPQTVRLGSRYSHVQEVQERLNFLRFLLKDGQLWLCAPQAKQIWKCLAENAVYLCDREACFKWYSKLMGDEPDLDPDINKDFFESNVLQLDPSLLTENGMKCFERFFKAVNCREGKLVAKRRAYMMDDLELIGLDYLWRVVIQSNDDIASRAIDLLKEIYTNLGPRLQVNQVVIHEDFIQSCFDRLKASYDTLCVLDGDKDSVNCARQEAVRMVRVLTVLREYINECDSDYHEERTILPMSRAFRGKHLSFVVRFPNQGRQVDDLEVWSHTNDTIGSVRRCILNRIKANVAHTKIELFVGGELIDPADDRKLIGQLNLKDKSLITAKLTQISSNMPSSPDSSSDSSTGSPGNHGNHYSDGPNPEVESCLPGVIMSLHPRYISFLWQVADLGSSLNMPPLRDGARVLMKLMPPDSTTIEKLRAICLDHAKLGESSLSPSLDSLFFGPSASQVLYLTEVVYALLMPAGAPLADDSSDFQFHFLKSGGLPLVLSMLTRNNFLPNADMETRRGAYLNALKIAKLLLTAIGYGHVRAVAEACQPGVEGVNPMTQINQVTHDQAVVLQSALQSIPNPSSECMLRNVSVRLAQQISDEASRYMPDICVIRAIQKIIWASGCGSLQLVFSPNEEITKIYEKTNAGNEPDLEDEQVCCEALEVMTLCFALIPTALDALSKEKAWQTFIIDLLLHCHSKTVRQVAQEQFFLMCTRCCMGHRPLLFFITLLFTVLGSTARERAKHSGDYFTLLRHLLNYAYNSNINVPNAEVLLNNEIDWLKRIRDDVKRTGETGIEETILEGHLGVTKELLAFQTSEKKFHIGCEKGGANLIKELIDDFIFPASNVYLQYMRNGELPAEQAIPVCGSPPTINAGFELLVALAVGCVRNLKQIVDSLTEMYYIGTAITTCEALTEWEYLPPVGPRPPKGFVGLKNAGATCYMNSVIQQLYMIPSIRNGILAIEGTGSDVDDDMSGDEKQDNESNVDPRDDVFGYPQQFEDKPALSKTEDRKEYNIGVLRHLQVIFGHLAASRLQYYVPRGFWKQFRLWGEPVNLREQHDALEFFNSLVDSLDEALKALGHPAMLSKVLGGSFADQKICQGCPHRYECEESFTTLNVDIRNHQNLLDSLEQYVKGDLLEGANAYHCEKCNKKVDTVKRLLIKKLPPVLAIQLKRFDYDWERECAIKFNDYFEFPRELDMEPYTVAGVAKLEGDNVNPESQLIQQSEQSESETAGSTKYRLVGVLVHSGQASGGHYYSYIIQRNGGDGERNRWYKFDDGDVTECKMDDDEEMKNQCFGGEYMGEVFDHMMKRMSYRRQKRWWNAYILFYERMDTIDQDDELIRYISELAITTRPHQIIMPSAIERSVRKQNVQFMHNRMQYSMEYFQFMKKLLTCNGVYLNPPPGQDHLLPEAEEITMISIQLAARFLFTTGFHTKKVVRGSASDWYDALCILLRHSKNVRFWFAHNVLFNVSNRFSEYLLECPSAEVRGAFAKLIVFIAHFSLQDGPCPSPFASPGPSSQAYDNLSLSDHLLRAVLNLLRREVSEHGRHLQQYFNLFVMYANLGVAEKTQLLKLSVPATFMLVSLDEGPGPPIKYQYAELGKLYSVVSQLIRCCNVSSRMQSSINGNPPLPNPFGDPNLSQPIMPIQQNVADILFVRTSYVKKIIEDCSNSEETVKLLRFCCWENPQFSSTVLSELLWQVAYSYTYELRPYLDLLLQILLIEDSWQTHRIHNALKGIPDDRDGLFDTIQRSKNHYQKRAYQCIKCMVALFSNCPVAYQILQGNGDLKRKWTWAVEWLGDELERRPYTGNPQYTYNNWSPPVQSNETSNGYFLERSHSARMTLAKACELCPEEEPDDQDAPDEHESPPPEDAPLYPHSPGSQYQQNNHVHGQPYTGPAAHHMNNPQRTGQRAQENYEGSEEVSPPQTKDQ
# UniProt Q6BDS2, sequence (Q6BDS2 whole entry, looked up): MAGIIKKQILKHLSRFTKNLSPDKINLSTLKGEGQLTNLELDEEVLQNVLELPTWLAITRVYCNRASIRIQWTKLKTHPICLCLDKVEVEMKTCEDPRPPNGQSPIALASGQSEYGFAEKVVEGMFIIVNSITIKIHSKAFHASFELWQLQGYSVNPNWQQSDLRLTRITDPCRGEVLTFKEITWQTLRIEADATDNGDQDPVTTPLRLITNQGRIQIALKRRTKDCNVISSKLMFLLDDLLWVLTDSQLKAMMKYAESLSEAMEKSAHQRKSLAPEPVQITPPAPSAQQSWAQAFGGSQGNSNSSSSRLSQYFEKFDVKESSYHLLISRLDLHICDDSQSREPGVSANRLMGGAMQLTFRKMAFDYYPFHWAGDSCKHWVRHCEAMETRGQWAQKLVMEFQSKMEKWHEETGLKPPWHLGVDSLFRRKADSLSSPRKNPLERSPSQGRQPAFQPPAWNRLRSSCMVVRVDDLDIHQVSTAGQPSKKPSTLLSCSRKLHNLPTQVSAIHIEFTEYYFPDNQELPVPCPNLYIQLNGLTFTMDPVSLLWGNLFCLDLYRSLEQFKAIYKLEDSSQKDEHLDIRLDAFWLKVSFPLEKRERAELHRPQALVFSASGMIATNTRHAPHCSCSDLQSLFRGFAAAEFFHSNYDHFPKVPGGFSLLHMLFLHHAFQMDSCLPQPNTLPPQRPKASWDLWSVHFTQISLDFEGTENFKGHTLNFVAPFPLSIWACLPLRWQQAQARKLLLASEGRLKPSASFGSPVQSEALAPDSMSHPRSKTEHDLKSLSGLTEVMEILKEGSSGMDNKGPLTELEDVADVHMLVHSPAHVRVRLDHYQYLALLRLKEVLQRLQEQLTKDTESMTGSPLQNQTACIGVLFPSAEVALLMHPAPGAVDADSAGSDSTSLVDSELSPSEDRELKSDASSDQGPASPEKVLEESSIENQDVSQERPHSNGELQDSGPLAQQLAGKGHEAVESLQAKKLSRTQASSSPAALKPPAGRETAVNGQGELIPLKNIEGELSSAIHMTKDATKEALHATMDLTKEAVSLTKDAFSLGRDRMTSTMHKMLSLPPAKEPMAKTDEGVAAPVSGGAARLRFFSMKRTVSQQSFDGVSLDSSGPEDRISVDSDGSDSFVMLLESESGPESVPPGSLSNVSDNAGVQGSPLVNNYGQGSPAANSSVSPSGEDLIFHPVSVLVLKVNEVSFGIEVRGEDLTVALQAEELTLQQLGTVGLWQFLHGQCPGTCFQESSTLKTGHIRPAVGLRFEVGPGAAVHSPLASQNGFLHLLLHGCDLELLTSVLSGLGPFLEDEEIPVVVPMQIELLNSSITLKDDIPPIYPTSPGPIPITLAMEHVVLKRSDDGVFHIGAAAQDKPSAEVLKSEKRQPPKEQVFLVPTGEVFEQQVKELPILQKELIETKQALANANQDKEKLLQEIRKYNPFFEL
# UniProt Q8N1B4, sequence (Q8N1B4 whole entry, looked up): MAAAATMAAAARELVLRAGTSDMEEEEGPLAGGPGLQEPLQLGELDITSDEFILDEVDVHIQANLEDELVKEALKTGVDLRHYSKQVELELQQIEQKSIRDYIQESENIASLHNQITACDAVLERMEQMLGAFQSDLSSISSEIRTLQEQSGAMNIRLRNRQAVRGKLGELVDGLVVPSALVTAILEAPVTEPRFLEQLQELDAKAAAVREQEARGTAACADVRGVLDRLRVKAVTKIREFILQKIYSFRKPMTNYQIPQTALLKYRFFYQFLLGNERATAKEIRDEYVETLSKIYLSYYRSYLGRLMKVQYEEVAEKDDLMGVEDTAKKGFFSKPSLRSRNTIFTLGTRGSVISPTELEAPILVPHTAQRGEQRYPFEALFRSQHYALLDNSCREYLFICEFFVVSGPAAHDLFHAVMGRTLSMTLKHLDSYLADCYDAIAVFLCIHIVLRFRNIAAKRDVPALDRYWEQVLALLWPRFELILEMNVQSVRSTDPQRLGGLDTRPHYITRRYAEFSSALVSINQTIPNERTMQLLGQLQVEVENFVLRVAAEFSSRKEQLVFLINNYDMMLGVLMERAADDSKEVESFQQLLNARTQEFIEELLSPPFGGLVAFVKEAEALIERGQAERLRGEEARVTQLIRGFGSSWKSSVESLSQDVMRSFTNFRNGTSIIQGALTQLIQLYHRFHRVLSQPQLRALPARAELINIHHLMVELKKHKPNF
Target,log2 fold change [1],log2 fold change [2],log2 fold change [3],log2 fold change [4],log2 fold change (Nexturastat A),log2 fold change (vemurafenib),log2 fold change [5],log2 fold change [6],log2 fold change (givinostat),log2 fold change (barasertib),log2 fold change [7],log2 fold change (volasertib),log2 fold change [8],log2 fold change (epoxomicin),log2 fold change [9],log2 fold change [10],log2 fold change [11],log2 fold change (rosiglitazone),log2 fold change [12],log2 fold change [13]
TPP1 (UniProt O14773),0.006,0.037,0.02,0.03,-0.007,-0.006,-0.021,0,-0.015,-0.018,-0.647 (active),-1.09 (active),-0.002,0.019,0.033,-0.117,0.007,0.007,-0.001,-0.569 (active)
UTP14A (UniProt Q9BVJ6),0.028,0.008,-0.002,-0.068,0.194,-0.066,0.028,0.109,0.048,-0.112,0.092,0.176,0.028,-0.144,0.028,0.106,-0.136,-0.106,0.263,0.106
UBE2Q1 (UniProt Q7Z7E8),0.093,-0.041,-0.003,-0.037,0.008,0.011,0.114,-0.031,0.022,0.068,-0.087,-0.295 (active),0.015,-0.042,-0.075,-0.048,0.027,0.061,-0.007,-0.212
UHRF1BP1 (UniProt Q6BDS2),-0.068,-0.039,-0.012,-0.011,0.043,-0.035,-0.043,-0.022,-0.012,-0.009,0.137,0.131,0.036,-0.067,-0.013,-0.105,0.012,0.019,-0.09,0.211 (active)
TXNL1 (UniProt O43396),0.02,-0.105,0.007,0.098,0.117,0.037,0.079,0.015,0.114,0.045,-0.104,-0.163,0.044,0.295 (active),-0.018,-0.031,0.027,0.01,-0.018,0.011
USO1 isoform 2 (UniProt O60763),0.009,-0.013,0.02,0.038,-0.029,0.063,0.062,-0.018,0,0.031,-0.108,-0.254 (active),0.025,0.043,0.001,-0.018,0.015,0.044,-0.059,-0.111
VPS52 (UniProt Q8N1B4),-0.071,-0.001,-0.009,0.005,0.079,0.023,0.006,0.048,-0.004,0.054,-0.107,-0.383 (active),0.153,0.092,0.012,0.006,-0.021,0.094,0.037,-0.027
WDCP (UniProt Q9H6R7),0.003,0.013,-0.103,-0.023,0.061,-0.087,0.025,-0.004,0.116,-0.06,-0.196,-0.477 (active),0.102,0.127,-0.062,0.071,0.057,0.047,0.124,-0.019
TOP2A isoform 4 (UniProt P11388),0.081,-0.006,-0.083,-0.094,0.234,-0.213,0.042,0.182,0.207,-0.054,0.198,0.226,0.106,-0.231,0.052,0.156,-0.194,-0.169,0.526,0.128
TMEM161B (UniProt Q8NDZ6),0.003,-0.012,0.026,0.008,-0.063,0.079,0.053,0.012,0.032,-0.037,-0.028,-0.038,0.062,0.058,0.01,0.02,0.079,0.028,-0.068,-0.186
TXN2 (UniProt Q99757),-0.05,-0.018,-0.009,0.036,0.093,0.006,-0.048,0.095,-0.046,0.009,-0.037,0.051,-0.029,0.082,-0.038,-0.089,-0.096,-0.027,0.03,0.083
USP9X (UniProt Q93008),-0.015,-0.02,-0.009,0.023,0.015,0.019,0.075,0.007,0.025,0.043,-0.108,-0.382 (active),0.038,0.01,-0.027,-0.056,0.01,0.037,-0.028,-0.21
